In the supplement of paper PMC10849652:
About 7,900 targets were measured; listed, in parts, are those with a hit and a random draw of the rest. About 0.6% of all pairs of compound and target were hits.

Columns and labels:
Assay in all cases: log2 fold change, soluble protein after heating vs DMSO (PISA); higher = thermal stabilisation; K562 cells, 10 uM, 30 min; active = over 0.2 and 3.5 SD of the protein, either way, in both replicates (recomputed)
erlotinib = compound: C#Cc1cccc(Nc2ncnc3cc(OCCOC)c(OCCOC)cc23)c1 [erlotinib]
Procedure, shortened: (§1)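 Soluble protein was defined as the supernatant after 21,000xg for 90 min. It came from K562 cells at 2×10^6 cells/mL given 10 μM compound for 30 min, heated in aliquots for 3 min across 48°C-58°C, pooled, and extracted in PBS with 0.5% NP-40 at 4°C, and was quantified by TMTpro 16plex LC-MS/MS with equalised channel sums. Thermal stability against control samples, from duplicates, is reported as log2 fold change.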

[1] = compound: C1=CC(=C(C=C1Cl)C2=NC3=NC=CN=C3C(=N2)NC4=CC=NC=C4)F
Procedure, shortened: as §1

[2] = compound: C1=CC(=CC=C1C2=NC3=C(N2)C=C(C=C3)C(=O)N)OC4=CC=C(C=C4)Cl
Procedure, shortened: as §1

[3] = compound: C1=CC2=NC=CN=C2C=C1/C=C/3\C(=O)NC(=O)S3
Procedure, shortened: as §1

ibrutinib = compound: C=CC(=O)N1CCC[C@@H](n2nc(-c3ccc(Oc4ccccc4)cc3)c3c(N)ncnc32)C1 [ibrutinib]
Procedure, shortened: as §1

[4] = compound: CC(C)(O)CC(=O)NCCn1ccc2ncnc(Nc3ccc(Oc4cccc(C(F)(F)F)c4)c(Cl)c3)c21
Procedure, shortened: as §1

[5] = compound: CC(C)C1=C2N=C(C=C(N2N=C1)NCC3=CC=CC=C3)NCCCCCCN
Procedure, shortened: as §1

[6] = compound: CC1=C(C(CC(=O)N1)C2=CC=C(C=C2)C(F)(F)F)C(=O)NC3=C(C=C4C(=C3)C=NN4)F
Procedure, shortened: as §1

[7] = compound: C/C(=N\NC(=O)C1=CC(=CC=C1)S(=O)(=O)N2CCOCC2)/C3=C(C=CC(=C3)Cl)O
Procedure, shortened: as §1

[8] = compound: C1=CC2=C(C=CC(=C2)/C=C\3/C(=O)NC(=NCC4=CC=CS4)S3)N=C1
Procedure, shortened: as §1

[9] = compound: C1=CC=C(C=C1)C2=NC(=C(N2)C3=CC=NC=C3)C4=CC(=C(C=C4)Cl)O
Procedure, shortened: as §1

[10] = compound: C1=CC=C2C(=C1)C3=NNC4=CC=CC(=C43)C2=O
Procedure, shortened: as §1

[11] = compound: C1CCN(C1)C(=O)NC2=CC=CC(=C2)NC3=NC=C(C(=N3)NCCC4=CN=CN4)Br
Procedure, shortened: as §1

[12] = compound: C1CN(CCC1(CC2=CC=C(C=C2)Cl)N)C3=NC=NC4=C3C=CN4
Procedure, shortened: as §1

IRAK-1-4 Inhibitor I = compound: C1COCCN1CCN2C3=CC=CC=C3N=C2NC(=O)C4=CC(=CC=C4)[N+](=O)[O-] [IRAK-1-4 Inhibitor I]
Procedure, shortened: as §1

[13] = compound: CC(=O)c1cnc2ccc(-c3cc(Cl)c(O)c(Cl)c3)nc2c1N[C@H]1CC[C@H](CN(C)C)CC1
Procedure, shortened: as §1

ralimetinib = compound: CC(C)(C)Cn1c(N)nc2ccc(-c3[nH]c(C(C)(C)C)nc3-c3ccc(F)cc3)nc21 [ralimetinib]
Procedure, shortened: as §1

[14] = compound: CC(C)C[C@@H](C=O)NC(=O)[C@H](CC(C)C)NC(=O)[C@H](CC(C)C)NC(=O)OCc1ccccc1
Procedure, shortened: as §1

pinometostat = compound: CC(C)N(C[C@H]1O[C@@H](n2cnc3c(N)ncnc32)[C@H](O)[C@@H]1O)[C@H]1C[C@@H](CCc2nc3cc(C(C)(C)C)ccc3[nH]2)C1 [pinometostat]
Procedure, shortened: as §1

[15] = compound: CC1=C(C2=C(C=C1)C(=O)C3=CC=CC=C3N2CCCN)C
Procedure, shortened: as §1

Measured: log2 fold change

CASP7 isoform 3 (UniProt P55210)
UniProt P55210, sequence (P55210 whole entry, looked up): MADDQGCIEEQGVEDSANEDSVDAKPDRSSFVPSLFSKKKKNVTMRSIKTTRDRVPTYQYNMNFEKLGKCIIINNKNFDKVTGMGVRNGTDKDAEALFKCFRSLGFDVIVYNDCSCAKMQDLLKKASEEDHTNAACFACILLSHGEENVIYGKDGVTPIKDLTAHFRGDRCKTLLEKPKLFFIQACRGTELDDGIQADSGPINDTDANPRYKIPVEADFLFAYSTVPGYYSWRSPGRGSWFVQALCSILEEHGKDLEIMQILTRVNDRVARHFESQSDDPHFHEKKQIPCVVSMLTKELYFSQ
inactive: erlotinib 0.133 | [1] -0.105 | [2] 0.217 | [3] 0.118 | ibrutinib -0.005 | [4] -0.003 | [5] 0.035 | [6] 0.064

CASP10 isoform 4 (UniProt Q92851)
UniProt Q92851, sequence (Q92851 whole entry, looked up): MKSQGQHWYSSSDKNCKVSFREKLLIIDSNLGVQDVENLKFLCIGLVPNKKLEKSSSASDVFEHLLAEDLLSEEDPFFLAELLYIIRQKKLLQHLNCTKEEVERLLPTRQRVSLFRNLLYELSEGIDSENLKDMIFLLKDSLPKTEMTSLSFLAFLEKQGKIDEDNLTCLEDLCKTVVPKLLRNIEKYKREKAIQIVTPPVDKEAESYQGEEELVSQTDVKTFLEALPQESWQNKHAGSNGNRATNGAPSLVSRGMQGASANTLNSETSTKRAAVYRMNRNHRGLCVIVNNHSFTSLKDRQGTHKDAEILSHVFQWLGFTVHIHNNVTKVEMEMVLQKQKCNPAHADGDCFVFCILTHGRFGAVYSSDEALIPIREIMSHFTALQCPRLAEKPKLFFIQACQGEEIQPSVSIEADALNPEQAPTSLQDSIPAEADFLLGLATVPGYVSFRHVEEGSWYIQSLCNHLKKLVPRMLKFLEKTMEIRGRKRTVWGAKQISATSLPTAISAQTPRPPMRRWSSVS
inactive: [7] 0.138 | [1] 0.026 | [8] 0.124 | [3] -0.046 | [9] 0.051 | [10] -0.04 | [11] -0.13 | [12] -0.21 | IRAK-1-4 Inhibitor I -0.132 | ibrutinib -0.083 | [13] 0.083 | ralimetinib 0.095 | [4] -0.13 | [14] -0.015 | pinometostat 0.047 | [6] 0.021 | [15] 0.262

CCDC167 (UniProt Q9P0B6)
UniProt Q9P0B6, sequence (Q9P0B6 whole entry, looked up): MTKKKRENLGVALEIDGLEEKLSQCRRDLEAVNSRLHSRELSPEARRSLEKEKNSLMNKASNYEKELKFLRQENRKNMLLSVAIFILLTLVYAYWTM
inactive: erlotinib 0.068 | [1] 0.008 | [2] -0.041 | [3] 0.054 | [9] 0.072 | [11] 0.054 | [12] 0.224 | IRAK-1-4 Inhibitor I -0.056 | ibrutinib 0.013 | ralimetinib -0.028 | [4] 0.163 | [5] -0.258 | [14] 0.061 | pinometostat 0.052 | [6] 0.034 | [15] 0.021

CLPTM1L (UniProt G5E9Z2)
inactive: [7] 0.109 | [1] 0.492 | [8] -0.139 | [3] 0.284 | [10] 0.174 | [11] 0.145 | [12] 0.272 | [13] -0.03 | [4] -0.556 | [6] 0.106 | [15] -0.201

CLN3 (UniProt Q13286)
UniProt Q13286, sequence (Q13286 whole entry, looked up): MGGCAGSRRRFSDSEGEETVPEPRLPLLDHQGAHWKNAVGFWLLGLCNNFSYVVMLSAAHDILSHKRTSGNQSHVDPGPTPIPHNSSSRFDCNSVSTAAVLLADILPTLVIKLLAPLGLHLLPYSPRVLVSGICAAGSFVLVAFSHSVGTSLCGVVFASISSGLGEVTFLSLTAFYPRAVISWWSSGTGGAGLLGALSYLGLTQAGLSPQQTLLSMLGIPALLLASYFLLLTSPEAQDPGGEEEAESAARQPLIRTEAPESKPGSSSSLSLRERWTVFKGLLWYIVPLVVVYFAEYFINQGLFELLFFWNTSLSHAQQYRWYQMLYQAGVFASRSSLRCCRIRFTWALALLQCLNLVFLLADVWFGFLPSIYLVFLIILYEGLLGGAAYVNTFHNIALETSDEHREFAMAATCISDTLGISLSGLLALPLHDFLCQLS
inactive: erlotinib 0 | [1] 0.025 | [2] 0.162 | [3] 0.117 | [9] -0.05 | [11] 0.055 | [12] 0.026 | IRAK-1-4 Inhibitor I 0.106 | ralimetinib -0.05 | [4] -0.011 | [14] -0.043 | pinometostat -0.113 | [6] 0.054 | [15] -0.147
active: [5] -0.532

CNRIP1 (UniProt Q96F85)
inactive: erlotinib -0.065 | [1] 0.045 | [2] 0.045 | [9] -0.115 | ralimetinib -0.051 | [4] -0.255 | [5] 0.034 | [14] 0.116 | [6] 0.165

COPS3 isoform 2 (UniProt Q9UNS2)
UniProt Q9UNS2, sequence (Q9UNS2 whole entry, looked up): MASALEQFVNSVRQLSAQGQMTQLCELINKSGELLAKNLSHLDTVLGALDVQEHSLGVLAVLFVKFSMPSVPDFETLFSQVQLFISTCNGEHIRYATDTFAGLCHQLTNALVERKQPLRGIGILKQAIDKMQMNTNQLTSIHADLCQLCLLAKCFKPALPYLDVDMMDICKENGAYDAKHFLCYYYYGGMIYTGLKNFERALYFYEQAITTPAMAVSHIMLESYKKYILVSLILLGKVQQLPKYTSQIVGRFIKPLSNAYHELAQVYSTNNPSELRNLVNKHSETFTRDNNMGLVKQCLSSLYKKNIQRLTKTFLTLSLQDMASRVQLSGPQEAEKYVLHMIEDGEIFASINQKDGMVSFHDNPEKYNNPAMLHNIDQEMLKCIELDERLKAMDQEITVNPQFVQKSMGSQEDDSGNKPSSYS
inactive: [7] -0.24 | [1] -0.075 | [8] 0.214 | [3] -0.125 | [9] -0.568 | [10] -0.126 | [11] 0.176 | [12] -0.052 | IRAK-1-4 Inhibitor I 0.098 | ibrutinib -0.015 | [13] -0.191 | ralimetinib -0.214 | [4] -0.097 | [14] 0.258 | pinometostat 0.071 | [6] 0.046 | [15] 0.053

CCNL1 (UniProt Q9UK58)
inactive: erlotinib -0.001 | [2] 0.094 | [5] -0.188

CLINT1 (UniProt Q14677)
inactive: [7] -0.106 | [1] -0.12 | [8] -0.176 | [3] 0.035 | [10] 0.031 | [11] -0.097 | [12] -0.057 | [13] 0.059 | [4] 0.221 | pinometostat 0.058 | [6] 0.099 | [15] -0.114

CRLS1 (UniProt Q9UJA2)
UniProt Q9UJA2, sequence (Q9UJA2 whole entry, looked up): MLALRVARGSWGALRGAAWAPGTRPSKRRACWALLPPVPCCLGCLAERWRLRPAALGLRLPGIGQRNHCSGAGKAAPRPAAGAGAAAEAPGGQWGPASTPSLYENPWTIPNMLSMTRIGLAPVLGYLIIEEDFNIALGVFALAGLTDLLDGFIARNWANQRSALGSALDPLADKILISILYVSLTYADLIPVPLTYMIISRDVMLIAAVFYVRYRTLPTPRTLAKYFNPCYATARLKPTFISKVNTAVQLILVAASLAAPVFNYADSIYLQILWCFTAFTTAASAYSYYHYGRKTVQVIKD
inactive: erlotinib -0.034 | [2] 0.019 | [11] -0.019 | [12] 0.074 | IRAK-1-4 Inhibitor I -0.03 | [5] 0.036 | pinometostat -0.071 | [6] -0.032 | [15] -0.005

COMMD3-BMI1 (UniProt R4GMX3)
inactive: [7] -0.043 | [1] -0.051 | [8] 0.077 | [10] -0.169 | [11] -0.191 | [12] 0.095 | [13] 0.055 | [4] -0.003 | [6] 0.028 | [15] -0.071

C5orf30 (UniProt Q96GV9)
UniProt Q96GV9, sequence (Q96GV9 whole entry, looked up): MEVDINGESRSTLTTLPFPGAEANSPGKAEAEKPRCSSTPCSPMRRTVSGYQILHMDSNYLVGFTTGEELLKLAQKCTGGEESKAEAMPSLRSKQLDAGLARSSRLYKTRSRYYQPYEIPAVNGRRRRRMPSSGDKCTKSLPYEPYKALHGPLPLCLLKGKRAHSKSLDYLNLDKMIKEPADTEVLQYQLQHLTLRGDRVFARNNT
inactive: [7] 0.267 | [1] -0.056 | [8] 0.062 | [10] -0.347 | [11] 0.01 | [12] 0.128 | [4] 0.059 | [15] -0.284
active: [13] -0.917

CPNE5 (UniProt Q9HCH3)
UniProt Q9HCH3, sequence (Q9HCH3 whole entry, looked up): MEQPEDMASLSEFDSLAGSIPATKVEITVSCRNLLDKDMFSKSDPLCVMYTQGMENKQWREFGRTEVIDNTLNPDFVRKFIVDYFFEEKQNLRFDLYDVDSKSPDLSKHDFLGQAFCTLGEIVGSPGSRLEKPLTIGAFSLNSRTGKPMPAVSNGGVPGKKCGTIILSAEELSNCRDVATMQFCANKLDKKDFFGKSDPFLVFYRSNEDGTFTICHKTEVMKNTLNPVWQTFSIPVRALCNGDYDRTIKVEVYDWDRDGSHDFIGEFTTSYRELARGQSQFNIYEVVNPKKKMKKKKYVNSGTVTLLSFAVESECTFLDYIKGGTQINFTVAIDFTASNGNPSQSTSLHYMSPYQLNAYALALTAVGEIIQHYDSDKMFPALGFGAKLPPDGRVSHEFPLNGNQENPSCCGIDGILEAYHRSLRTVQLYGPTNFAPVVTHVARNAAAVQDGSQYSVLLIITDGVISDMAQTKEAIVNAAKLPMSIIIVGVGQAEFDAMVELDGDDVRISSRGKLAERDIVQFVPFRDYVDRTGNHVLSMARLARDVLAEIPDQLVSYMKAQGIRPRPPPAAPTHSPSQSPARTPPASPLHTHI
active: [12] -0.879
inactive: erlotinib 0.074 | [2] -0.175 | [11] 0.087 | [5] -0.209 | [15] -0.225

CARD9 (UniProt Q9H257)
UniProt Q9H257, sequence (Q9H257 whole entry, looked up): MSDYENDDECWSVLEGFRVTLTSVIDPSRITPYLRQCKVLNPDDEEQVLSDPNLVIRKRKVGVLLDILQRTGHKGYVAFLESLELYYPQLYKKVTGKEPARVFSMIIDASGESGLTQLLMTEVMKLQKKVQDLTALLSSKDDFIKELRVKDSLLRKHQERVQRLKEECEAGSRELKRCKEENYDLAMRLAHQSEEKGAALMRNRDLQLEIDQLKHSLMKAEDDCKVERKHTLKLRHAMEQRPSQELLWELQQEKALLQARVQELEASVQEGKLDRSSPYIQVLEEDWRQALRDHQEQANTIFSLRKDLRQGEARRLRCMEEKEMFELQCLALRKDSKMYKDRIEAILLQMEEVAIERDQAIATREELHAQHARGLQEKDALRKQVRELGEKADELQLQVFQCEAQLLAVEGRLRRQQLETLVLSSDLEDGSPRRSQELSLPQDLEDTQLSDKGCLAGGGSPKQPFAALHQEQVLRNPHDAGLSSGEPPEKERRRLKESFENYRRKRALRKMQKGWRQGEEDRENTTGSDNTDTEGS
inactive: erlotinib -0.173 | [7] 0.211 | [2] 0.056 | [8] -0.184 | [9] 0.129 | [10] -0.058 | IRAK-1-4 Inhibitor I -0.181 | [13] -0.255 | ralimetinib 0.15 | [5] 0.071 | [14] 0.178 | pinometostat 0.202

CCDC187, A0A1W2PQX5
inactive: [7] -0.124 | [1] -0.079 | [8] 0.169 | [9] -0.055 | [10] 0.013 | [13] -0.14 | ralimetinib -0.237 | [4] 0.201 | [14] 0.001 | [6] -0.11

CD68 (UniProt P34810)
active: [5] -0.535
inactive: erlotinib -0.13 | [2] 0.022 | [3] 0.094 | ibrutinib 0.057

CEP128 (UniProt Q6ZU80)
UniProt Q6ZU80, sequence (Q6ZU80 whole entry, looked up): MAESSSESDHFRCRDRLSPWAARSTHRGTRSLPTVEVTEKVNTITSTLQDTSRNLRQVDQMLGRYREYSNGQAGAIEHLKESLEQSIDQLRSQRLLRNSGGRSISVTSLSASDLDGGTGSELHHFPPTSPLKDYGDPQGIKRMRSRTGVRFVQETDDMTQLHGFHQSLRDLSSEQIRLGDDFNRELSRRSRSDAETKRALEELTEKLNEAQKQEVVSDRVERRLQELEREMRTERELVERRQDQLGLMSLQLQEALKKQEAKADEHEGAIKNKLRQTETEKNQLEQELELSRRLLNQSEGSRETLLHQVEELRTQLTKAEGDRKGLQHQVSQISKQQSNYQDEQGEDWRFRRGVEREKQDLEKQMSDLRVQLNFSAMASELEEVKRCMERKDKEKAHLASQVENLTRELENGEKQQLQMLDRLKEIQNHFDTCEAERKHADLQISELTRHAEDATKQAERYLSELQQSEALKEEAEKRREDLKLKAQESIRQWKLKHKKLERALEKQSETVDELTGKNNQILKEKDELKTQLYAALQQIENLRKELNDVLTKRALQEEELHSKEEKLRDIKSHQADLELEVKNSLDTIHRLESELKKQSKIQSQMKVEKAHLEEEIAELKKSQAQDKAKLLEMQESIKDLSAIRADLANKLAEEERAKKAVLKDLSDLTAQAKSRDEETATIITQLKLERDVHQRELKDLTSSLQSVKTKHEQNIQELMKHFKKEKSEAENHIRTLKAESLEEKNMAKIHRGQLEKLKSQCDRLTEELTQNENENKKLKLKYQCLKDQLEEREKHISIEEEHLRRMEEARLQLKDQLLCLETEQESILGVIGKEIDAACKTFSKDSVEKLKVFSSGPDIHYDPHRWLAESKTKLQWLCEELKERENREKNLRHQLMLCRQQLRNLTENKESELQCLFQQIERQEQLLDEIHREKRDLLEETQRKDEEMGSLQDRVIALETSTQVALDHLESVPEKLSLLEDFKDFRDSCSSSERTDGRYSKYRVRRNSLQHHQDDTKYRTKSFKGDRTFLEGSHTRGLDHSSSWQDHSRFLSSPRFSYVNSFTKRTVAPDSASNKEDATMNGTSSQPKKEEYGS
inactive: [7] -0.163 | [8] 0.199 | [3] 0.158 | [10] -0.037 | [11] 0.141 | [12] -0.003 | IRAK-1-4 Inhibitor I -0.149 | ibrutinib -0.055 | [13] -0.022 | pinometostat 0.012 | [15] 0.1

CLCN5 isoform 2 (UniProt P51795)
inactive: erlotinib -0.009 | [2] 0.064 | [9] 0.125 | [11] -0.098 | [12] -0.011 | IRAK-1-4 Inhibitor I -0.019 | ralimetinib -0.154 | [5] -0.29 | [14] -0.004 | pinometostat 0.061 | [6] 0.021 | [15] 0.009

CNN1 (UniProt P51911)
UniProt P51911, sequence (P51911 whole entry, looked up): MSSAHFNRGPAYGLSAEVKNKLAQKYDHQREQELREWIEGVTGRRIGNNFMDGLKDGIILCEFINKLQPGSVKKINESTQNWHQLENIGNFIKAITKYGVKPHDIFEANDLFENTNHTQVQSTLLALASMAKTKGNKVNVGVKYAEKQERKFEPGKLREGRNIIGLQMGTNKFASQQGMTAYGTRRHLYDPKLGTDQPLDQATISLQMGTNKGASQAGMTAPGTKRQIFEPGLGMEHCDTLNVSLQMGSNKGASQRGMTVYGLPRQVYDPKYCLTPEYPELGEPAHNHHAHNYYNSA
inactive: [7] 0.062 | [1] 0.055 | [8] 0.063 | [10] 0.041 | [11] -0.129 | [12] 0.118 | [13] -0.086 | [4] -0.071 | [6] 0.144 | [15] 0.145

CFAP47 (UniProt Q6ZTR5)
inactive: [1] 0.053 | [8] 0.355 | [3] -0.123 | [10] 0.132 | ibrutinib -0.109 | [13] 0.153 | [4] 0.006
active: [7] -0.734
